Data from the supplement of paper PMC10849652.
Of roughly 8,800 targets only a part is listed; those with a hit were picked by preference. About 0.5% of all pairs of compound and target were hits.

Columns and labels:
Experiment in all cases: log2 fold change, soluble protein after heating vs DMSO (PISA); higher = thermal stabilisation; K562 lysate, 10 uM; active = over 0.2 and 3.5 SD of the protein, either way, in both replicates (recomputed)
alvocidib = compound: CN1CC[C@H](c2c(O)cc(O)c3c(=O)cc(-c4ccccc4Cl)oc23)[C@H](O)C1 [alvocidib]
Method in brief: (§1)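 Thermal stability, expressed as log-two fold change relative to solvent controls, is given from duplicates. Crude K562 extract in PBS pH 7.4 with 1 mM MgCl2, at 1 mg/mL protein, was treated with 10 μM compound for 30 min and heated in aliquots for 3 min across 48°C-58°C. After pooling, adjustment to 0.5% NP-40 at 4°C and centrifugation at 21,000xg for 90 min, supernatant protein was measured by TMTpro 16plex LC-MS/MS with channel sums equalised.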

Tubastatin A = compound: CN1CCc2c(c3ccccc3n2Cc2ccc(C(=O)NO)cc2)C1 [Tubastatin A]
Method in brief: as §1

[1] = compound: CNC(=O)C1=CC=CC=C1NC2=NC(=NC=C2Cl)NC3=C(C=C(C=C3)N4CCOCC4)OC
Method in brief: as §1

defactinib = compound: CNC(=O)c1ccc(Nc2ncc(C(F)(F)F)c(NCc3nccnc3N(C)S(C)(=O)=O)n2)cc1 [defactinib]
Method in brief: as §1

[2] = compound: CNc1nc(-c2ccc3c(N)n[nH]c3c2)cc(N2C[C@@H](C(=O)NC3CCCCC3)CC[C@H]2C)n1
Method in brief: as §1

encorafenib = compound: COC(=O)N[C@@H](C)CNc1nccc(-c2cn(C(C)C)nc2-c2cc(Cl)cc(NS(C)(=O)=O)c2F)n1 [encorafenib]
Method in brief: as §1

[3] = compound: COC(=O)[C@H](CCSC)NC(=O)C1=C(C=C(C=C1)NC[C@H](CS)N)C2=CC=CC=C2
Method in brief: as §1

alisertib = compound: COc1cc(Nc2ncc3c(n2)-c2ccc(Cl)cc2C(c2c(F)cccc2OC)=NC3)ccc1C(=O)O [alisertib]
Method in brief: as §1

[4] = compound: COc1cc2nc(-c3cc(F)ccc3O)nc(N[C@@H]3CNC[C@H]3C(C)(C)O)c2cc1OC
Method in brief: as §1

gefitinib = compound: COc1cc2ncnc(Nc3ccc(F)c(Cl)c3)c2cc1OCCCN1CCOCC1 [gefitinib]
Method in brief: as §1

lapatinib = compound: CS(=O)(=O)CCNCc1ccc(-c2ccc3ncnc(Nc4ccc(OCc5cccc(F)c5)c(Cl)c4)c3c2)o1 [lapatinib]
Method in brief: as §1

pictilisib = compound: CS(=O)(=O)N1CCN(Cc2cc3nc(-c4cccc5[nH]ncc45)nc(N4CCOCC4)c3s2)CC1 [pictilisib]
Method in brief: as §1

crizotinib = compound: C[C@@H](Oc1cc(-c2cnn(C3CCNCC3)c2)cnc1N)c1c(Cl)ccc(F)c1Cl [crizotinib]
Method in brief: as §1

[5] = compound: C[C@H](C1=CC=C(C=C1)C(=O)NC2=C3C=CNC3=NC=C2)N
Method in brief: as §1

duvelisib = compound: C[C@H](Nc1ncnc2nc[nH]c12)c1cc2cccc(Cl)c2c(=O)n1-c1ccccc1 [duvelisib]
Method in brief: as §1

gandotinib = compound: Cc1cc(Nc2cc(CN3CCOCC3)c3nc(C)c(Cc4ccc(Cl)cc4F)n3n2)n[nH]1 [gandotinib]
Method in brief: as §1

tozasertib = compound: Cc1cc(Nc2cc(N3CCN(C)CC3)nc(Sc3ccc(NC(=O)C4CC4)cc3)n2)n[nH]1 [tozasertib]
Method in brief: as §1

doramapimod = compound: Cc1ccc(-n2nc(C(C)(C)C)cc2NC(=O)Nc2ccc(OCCN3CCOCC3)c3ccccc23)cc1 [doramapimod]
Method in brief: as §1

bafetinib = compound: Cc1ccc(NC(=O)c2ccc(CN3CC[C@H](N(C)C)C3)c(C(F)(F)F)c2)cc1Nc1nccc(-c2cncnc2)n1 [bafetinib]
Method in brief: as §1

[6] = compound: Cc1cccc(CC(=O)N2CCc3c2ccc(-c2cn(C)c4ncnc(N)c24)c3F)n1
Method in brief: as §1

Measured: log2 fold change

CCDC22 (UniProt O60826)
Sequence of UniProt O60826 (O60826 whole entry, looked up): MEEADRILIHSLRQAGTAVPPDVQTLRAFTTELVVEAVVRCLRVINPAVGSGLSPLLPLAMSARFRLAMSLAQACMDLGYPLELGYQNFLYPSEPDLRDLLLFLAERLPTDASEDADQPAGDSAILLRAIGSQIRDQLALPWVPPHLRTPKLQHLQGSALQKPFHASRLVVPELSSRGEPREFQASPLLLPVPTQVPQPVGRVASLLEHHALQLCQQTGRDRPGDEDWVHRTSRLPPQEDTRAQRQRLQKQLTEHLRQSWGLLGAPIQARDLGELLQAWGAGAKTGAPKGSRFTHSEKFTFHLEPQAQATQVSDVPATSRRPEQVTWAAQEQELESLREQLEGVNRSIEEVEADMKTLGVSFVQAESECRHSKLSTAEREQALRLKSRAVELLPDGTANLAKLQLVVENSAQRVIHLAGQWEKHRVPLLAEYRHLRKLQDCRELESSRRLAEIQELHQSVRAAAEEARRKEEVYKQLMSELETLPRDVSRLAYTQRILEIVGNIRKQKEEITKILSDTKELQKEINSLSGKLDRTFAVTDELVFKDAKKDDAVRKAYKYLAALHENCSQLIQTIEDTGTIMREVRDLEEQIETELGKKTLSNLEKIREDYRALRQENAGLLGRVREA
inactive: alvocidib 0.024 | Tubastatin A -0.063 | [1] 0.012 | defactinib -0.03 | [2] 0.009 | encorafenib 0.031 | [3] -0.029 | alisertib 0.002 | [4] -0.009 | gefitinib 0.027 | lapatinib -0.002 | pictilisib -0.017 | crizotinib -0.036 | [5] -0.014 | duvelisib -0.016 | gandotinib -0.056 | tozasertib 0.03 | doramapimod 0.023 | bafetinib -0.035 | [6] -0.005

CBX5 (UniProt P45973)
Sequence of UniProt P45973 (P45973 whole entry, looked up): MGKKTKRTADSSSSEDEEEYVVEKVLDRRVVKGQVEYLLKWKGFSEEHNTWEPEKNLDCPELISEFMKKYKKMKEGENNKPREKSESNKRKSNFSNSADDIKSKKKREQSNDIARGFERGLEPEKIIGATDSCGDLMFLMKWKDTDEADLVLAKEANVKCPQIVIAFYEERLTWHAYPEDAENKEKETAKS
inactive: alvocidib -0.07 | Tubastatin A 0.037 | [1] 0.073 | defactinib -0.011 | [2] 0.021 | encorafenib -0.035 | [3] -0.007 | alisertib -0.054 | [4] 0.021 | gefitinib 0.009 | lapatinib 0.06 | pictilisib 0.024 | crizotinib -0.023 | [5] -0.187 | duvelisib -0.036 | gandotinib 0.077 | tozasertib 0.006 | doramapimod 0.006 | bafetinib -0.001 | [6] 0.064

CDK13 (UniProt Q14004)
active: alvocidib 0.287
inactive: Tubastatin A -0.1 | [1] -0.044 | defactinib 0.139 | [2] -0.184 | encorafenib -0.005 | [3] -0.033 | alisertib 0.043 | [4] 0.078 | gefitinib 0.007 | lapatinib -0.077 | pictilisib 0.108 | crizotinib 0.08 | [5] 0.025 | duvelisib -0.006 | gandotinib -0.1 | tozasertib 0.027 | doramapimod 0.002 | bafetinib 0.101 | [6] -0.046

CAMK1 (UniProt Q14012)
inactive: alvocidib -0.074 | Tubastatin A 0 | [1] 0.067 | defactinib 0.04 | [2] -0.036 | encorafenib -0.054 | [3] -0.032 | alisertib 0.016 | [4] 0.029 | gefitinib -0.01 | lapatinib -0.037 | pictilisib -0.058 | crizotinib -0.078 | [5] -0.145 | duvelisib -0.042 | gandotinib 0.187 | tozasertib 0.05 | doramapimod -0.006 | bafetinib -0.047
active: [6] 0.314

C5orf51 (UniProt A6NDU8)
Sequence of UniProt A6NDU8 (A6NDU8 whole entry, looked up): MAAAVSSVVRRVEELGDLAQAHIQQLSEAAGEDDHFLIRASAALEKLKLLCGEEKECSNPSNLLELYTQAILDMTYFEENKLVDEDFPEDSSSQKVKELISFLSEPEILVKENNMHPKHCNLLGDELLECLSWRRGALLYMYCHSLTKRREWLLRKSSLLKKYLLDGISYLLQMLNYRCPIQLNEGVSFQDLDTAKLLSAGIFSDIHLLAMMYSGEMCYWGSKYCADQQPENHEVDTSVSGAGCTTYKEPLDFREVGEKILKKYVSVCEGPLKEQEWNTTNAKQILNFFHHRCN
inactive: alvocidib 0.075 | Tubastatin A -0.123 | [1] -0.01 | defactinib -0.045 | [2] -0.043 | encorafenib -0.006 | [3] 0.144 | alisertib 0.023 | [4] 0.038 | gefitinib 0.056 | lapatinib 0.018 | pictilisib -0.003 | crizotinib -0.024 | [5] 0.039 | duvelisib -0.023 | gandotinib -0.143 | tozasertib -0.037 | doramapimod -0.027 | bafetinib -0.031 | [6] -0.037

CALB2 (UniProt P22676)
Sequence of UniProt P22676 (P22676 whole entry, looked up): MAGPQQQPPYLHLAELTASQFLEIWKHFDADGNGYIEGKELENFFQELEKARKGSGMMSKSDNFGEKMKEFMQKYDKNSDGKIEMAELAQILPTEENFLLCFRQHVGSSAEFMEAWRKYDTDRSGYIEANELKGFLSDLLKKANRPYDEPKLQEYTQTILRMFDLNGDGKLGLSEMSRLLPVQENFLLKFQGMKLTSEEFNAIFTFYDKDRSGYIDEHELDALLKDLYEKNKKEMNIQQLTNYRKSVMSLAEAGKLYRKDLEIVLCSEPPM
inactive: alvocidib -0.028 | Tubastatin A -0.022 | [1] -0.028 | defactinib -0.062 | [2] 0.034 | encorafenib -0.014 | [3] -0.003 | alisertib -0.008 | [4] -0.01 | gefitinib 0.112 | lapatinib 0.009 | pictilisib -0.07 | crizotinib 0.01 | [5] -0.041 | duvelisib 0.031 | gandotinib 0.092 | tozasertib 0.056 | doramapimod 0.003 | bafetinib 0.082 | [6] -0.007

ATP11A (UniProt P98196)
Sequence of UniProt P98196 (P98196 whole entry, looked up): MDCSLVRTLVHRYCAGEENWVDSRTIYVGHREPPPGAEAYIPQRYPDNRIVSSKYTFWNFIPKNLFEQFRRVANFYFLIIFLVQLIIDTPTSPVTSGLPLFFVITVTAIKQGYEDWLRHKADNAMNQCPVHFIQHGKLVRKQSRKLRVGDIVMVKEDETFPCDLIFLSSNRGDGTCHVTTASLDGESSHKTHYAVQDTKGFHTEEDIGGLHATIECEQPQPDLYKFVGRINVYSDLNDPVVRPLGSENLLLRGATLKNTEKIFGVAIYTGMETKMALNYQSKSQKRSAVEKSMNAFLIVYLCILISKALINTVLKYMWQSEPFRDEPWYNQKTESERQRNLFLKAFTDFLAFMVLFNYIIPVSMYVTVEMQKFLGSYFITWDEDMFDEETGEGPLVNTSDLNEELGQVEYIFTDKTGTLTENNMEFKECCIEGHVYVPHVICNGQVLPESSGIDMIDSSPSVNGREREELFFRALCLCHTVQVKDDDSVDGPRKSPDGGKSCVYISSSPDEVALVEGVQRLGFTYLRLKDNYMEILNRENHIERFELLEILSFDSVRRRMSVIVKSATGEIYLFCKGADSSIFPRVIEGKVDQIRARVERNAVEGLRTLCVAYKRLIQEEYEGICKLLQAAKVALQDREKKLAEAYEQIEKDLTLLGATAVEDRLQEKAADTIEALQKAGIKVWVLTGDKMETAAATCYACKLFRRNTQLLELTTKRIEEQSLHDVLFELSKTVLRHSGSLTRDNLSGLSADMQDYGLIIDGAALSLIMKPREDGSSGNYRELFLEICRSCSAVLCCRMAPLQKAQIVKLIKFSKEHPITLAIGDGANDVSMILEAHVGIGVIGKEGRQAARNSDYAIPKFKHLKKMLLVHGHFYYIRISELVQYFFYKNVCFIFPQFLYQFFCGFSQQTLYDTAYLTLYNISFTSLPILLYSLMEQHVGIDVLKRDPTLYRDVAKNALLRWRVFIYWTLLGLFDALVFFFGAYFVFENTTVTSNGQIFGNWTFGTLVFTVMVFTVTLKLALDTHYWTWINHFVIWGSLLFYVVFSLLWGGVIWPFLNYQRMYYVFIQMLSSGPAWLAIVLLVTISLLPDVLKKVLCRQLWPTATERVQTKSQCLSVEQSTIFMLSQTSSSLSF
inactive: alvocidib -0.002 | Tubastatin A -0.047 | [1] -0.021 | defactinib -0.017 | [2] -0.022 | encorafenib 0.028 | [3] -0.065 | alisertib -0.083 | [4] 0.01 | gefitinib 0.031 | lapatinib -0.118 | pictilisib -0.087 | crizotinib -0.005 | [5] -0.108 | duvelisib 0.081 | gandotinib 0.017 | tozasertib 0.009 | doramapimod -0.07 | bafetinib -0.05 | [6] 0.1

C1orf112 (UniProt Q9NSG2)
inactive: alvocidib -0.247 | Tubastatin A -0.181 | [1] 0.077 | defactinib 0.038 | [2] -0.082 | encorafenib 0.037 | [3] 0.096 | alisertib -0.032 | [4] -0.046 | gefitinib -0.004 | lapatinib 0.018 | pictilisib -0.004 | crizotinib -0.055 | [5] -0.073 | duvelisib -0.035 | gandotinib 0.232 | tozasertib -0.091 | doramapimod 0.021 | bafetinib 0.005
active: [6] 0.279

CARHSP1 (UniProt Q9Y2V2)
Sequence of UniProt Q9Y2V2 (Q9Y2V2 whole entry, looked up): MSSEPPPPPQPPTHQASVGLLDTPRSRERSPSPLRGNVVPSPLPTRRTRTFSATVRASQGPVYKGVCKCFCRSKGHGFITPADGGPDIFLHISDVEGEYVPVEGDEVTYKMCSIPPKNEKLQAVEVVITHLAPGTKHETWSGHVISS
inactive: alvocidib 0.031 | Tubastatin A 0.065 | [1] 0.009 | defactinib -0.033 | [2] 0.078 | encorafenib -0.013 | [3] -0.055 | alisertib -0.014 | [4] 0.01 | gefitinib -0.029 | lapatinib -0.014 | pictilisib -0.08 | crizotinib 0.011 | [5] -0.053 | duvelisib 0.003 | gandotinib 0.047 | tozasertib 0.003 | doramapimod -0.012 | bafetinib -0.033 | [6] 0.019

CDK1 (UniProt P06493)
Sequence of UniProt P06493 (P06493 whole entry, looked up): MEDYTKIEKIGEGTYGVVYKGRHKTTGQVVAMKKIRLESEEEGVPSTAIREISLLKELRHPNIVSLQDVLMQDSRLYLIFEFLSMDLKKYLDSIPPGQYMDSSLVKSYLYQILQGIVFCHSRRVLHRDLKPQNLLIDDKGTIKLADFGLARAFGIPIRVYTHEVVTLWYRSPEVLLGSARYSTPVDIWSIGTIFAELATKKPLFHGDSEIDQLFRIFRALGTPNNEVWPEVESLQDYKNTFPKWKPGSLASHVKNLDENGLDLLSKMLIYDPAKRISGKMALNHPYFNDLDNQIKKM
inactive: alvocidib 0.036 | Tubastatin A -0.032 | [1] -0.017 | defactinib -0.035 | [2] -0.021 | encorafenib 0.011 | [3] 0.036 | alisertib 0.002 | gefitinib -0.03 | lapatinib -0.012 | pictilisib -0.021 | crizotinib -0.041 | [5] -0.018 | duvelisib 0.031 | gandotinib -0.224 | tozasertib 0.001 | doramapimod 0.019 | bafetinib -0.016 | [6] -0.022
active: [4] 0.328

C2CD5 isoform 3 (UniProt Q86YS7)
Sequence of UniProt Q86YS7 (Q86YS7 whole entry, looked up): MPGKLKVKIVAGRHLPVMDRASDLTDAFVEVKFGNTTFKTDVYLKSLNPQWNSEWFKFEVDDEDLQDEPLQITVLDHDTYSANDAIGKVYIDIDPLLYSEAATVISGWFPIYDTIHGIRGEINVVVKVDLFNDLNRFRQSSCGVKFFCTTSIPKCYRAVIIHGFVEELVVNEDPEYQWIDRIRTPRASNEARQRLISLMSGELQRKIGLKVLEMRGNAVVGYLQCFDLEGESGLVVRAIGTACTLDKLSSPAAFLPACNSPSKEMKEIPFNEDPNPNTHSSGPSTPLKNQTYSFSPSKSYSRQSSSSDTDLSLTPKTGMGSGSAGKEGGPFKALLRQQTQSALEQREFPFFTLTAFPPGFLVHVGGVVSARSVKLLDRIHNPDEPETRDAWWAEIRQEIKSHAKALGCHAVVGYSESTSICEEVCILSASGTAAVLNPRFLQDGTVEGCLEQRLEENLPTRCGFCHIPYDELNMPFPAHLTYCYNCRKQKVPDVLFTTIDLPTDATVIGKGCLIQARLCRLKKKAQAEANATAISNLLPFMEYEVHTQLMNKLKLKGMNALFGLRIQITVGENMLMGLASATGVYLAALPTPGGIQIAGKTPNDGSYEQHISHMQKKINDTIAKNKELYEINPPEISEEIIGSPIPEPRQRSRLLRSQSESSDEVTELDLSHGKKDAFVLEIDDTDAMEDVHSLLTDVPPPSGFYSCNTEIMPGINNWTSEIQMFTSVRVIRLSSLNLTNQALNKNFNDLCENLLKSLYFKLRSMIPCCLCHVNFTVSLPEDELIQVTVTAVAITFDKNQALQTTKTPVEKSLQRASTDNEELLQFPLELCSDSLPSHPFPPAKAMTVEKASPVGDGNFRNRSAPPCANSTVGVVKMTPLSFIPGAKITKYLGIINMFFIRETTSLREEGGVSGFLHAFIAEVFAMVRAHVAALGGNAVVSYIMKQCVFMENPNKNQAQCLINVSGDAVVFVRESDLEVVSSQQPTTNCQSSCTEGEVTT
active: [5] -0.26 | [6] 0.28
inactive: alvocidib -0.157 | Tubastatin A 0.006 | [1] -0.003 | defactinib -0.002 | [2] 0.01 | encorafenib 0.054 | [3] -0.028 | alisertib -0.016 | [4] 0.016 | gefitinib 0.054 | lapatinib -0.031 | pictilisib -0.029 | crizotinib -0.028 | duvelisib -0.009 | gandotinib 0.125 | tozasertib -0.038 | doramapimod 0.035 | bafetinib -0.056

CEP76 (UniProt Q8TAP6)
inactive: alvocidib -0.031 | Tubastatin A -0.015 | [1] 0.03 | defactinib 0.084 | [2] -0.023 | encorafenib -0.006 | [3] 0.005 | alisertib 0.002 | [4] 0 | gefitinib 0.001 | lapatinib -0.031 | pictilisib -0.073 | crizotinib -0.106 | [5] -0.063 | duvelisib 0.141 | gandotinib 0.007 | tozasertib 0.079 | doramapimod 0.085 | bafetinib -0.115 | [6] 0.027

CCNYL1 (UniProt Q8N7R7)
inactive: alvocidib -0.074 | Tubastatin A -0.076 | [1] 0.061 | defactinib 0.024 | [2] 0.055 | encorafenib 0.011 | [3] 0.032 | alisertib -0.012 | [4] 0.032 | gefitinib 0.101 | lapatinib 0.018 | pictilisib -0.012 | crizotinib -0.015 | [5] -0.201 | duvelisib -0.003 | gandotinib 0.085 | tozasertib 0.052 | doramapimod -0.004 | bafetinib 0.006 | [6] 0.067

BLOC1S6 (UniProt Q9UL45)
Sequence of UniProt Q9UL45 (Q9UL45 whole entry, looked up): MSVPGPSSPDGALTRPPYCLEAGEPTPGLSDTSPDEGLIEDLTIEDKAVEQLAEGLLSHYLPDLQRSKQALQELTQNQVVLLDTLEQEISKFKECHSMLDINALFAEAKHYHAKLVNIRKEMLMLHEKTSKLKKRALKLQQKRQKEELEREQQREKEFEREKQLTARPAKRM
inactive: alvocidib -0.028 | Tubastatin A 0.033 | [1] 0.051 | defactinib 0.014 | [2] 0.082 | encorafenib 0.147 | [3] 0.056 | alisertib -0.22 | [4] -0.036 | gefitinib 0.047 | lapatinib -0.018 | pictilisib -0.037 | crizotinib 0.062 | [5] 0.048 | duvelisib 0.021 | gandotinib 0.031 | tozasertib -0.11 | doramapimod -0.011 | bafetinib 0.033 | [6] -0.066

CCT6A (UniProt P40227)
Sequence of UniProt P40227 (P40227 whole entry, looked up): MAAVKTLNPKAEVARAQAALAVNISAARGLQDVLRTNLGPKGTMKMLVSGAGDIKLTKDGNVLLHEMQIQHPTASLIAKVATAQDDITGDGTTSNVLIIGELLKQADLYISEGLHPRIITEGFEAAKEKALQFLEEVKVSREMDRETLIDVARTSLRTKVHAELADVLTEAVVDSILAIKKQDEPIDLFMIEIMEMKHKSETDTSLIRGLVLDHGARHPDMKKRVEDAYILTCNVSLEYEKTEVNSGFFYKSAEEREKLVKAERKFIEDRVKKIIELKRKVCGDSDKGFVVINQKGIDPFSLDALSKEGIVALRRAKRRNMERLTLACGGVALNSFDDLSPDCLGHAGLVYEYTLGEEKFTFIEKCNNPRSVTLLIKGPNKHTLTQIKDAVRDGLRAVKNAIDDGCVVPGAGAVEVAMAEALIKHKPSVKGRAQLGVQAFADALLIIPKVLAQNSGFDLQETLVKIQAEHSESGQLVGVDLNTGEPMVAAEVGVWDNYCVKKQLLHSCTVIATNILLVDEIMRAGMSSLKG
inactive: alvocidib 0.027 | Tubastatin A 0.025 | [1] 0.006 | defactinib -0.018 | [2] -0.001 | encorafenib -0.015 | [3] -0.024 | alisertib 0.012 | [4] -0.003 | gefitinib -0.021 | lapatinib -0.01 | pictilisib 0.008 | crizotinib 0.026 | [5] 0.009 | duvelisib -0.004 | gandotinib -0.018 | tozasertib -0.012 | doramapimod -0.013 | bafetinib 0.013 | [6] -0.028

CFDP1 (UniProt Q9UEE9)
Sequence of UniProt Q9UEE9 (Q9UEE9 whole entry, looked up): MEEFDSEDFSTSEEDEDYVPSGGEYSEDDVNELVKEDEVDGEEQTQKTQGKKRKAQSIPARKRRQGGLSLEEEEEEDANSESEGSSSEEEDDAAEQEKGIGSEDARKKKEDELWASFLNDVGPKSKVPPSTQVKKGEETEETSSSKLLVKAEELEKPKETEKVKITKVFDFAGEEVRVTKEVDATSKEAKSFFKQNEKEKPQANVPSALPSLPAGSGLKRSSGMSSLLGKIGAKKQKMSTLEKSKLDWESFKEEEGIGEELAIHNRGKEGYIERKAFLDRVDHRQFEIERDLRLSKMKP
inactive: alvocidib -0.104 | Tubastatin A 0.057 | [1] 0.042 | defactinib -0.01 | [2] -0.051 | encorafenib 0.005 | [3] -0.021 | alisertib -0.013 | [4] 0.015 | gefitinib -0.005 | lapatinib -0.018 | pictilisib 0.008 | crizotinib -0.052 | duvelisib 0.006 | gandotinib 0.066 | tozasertib -0.032 | doramapimod 0.041 | bafetinib 0.07 | [6] 0.091
active: [5] -0.288
